In PubChem BioAssay (NCI):
Compounds without any hit were thinned out: in the full panel of roughly 79,000, 15% have a hit. Unmarked numbers belong to inactive results. Calls of active or inactive are those of the source. Cut-off read from the data, not from the text of the source: active = growth inhibition above about 70%; inactive = the rest.

What was measured:
[1] = NCI Yeast Anticancer Drug Screen. Data for the rad50 strain (AID 155);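 note: 0% = growth of vehicle-only cultures of the same strain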; settings: S. cerevisiae rad50 strain growth inhibition; at 50.0 µM; stronger effect = higher value
Outline: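 A DNA repair-deficient yeast mutant serves as the test organism; compound-induced growth inhibition is calculated against vehicle-treated cells.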

[2] = NCI Yeast Anticancer Drug Screen. Data for the mec2-1 strain (AID 157); settings: S. cerevisiae mec2-1 strain, at 50.0 µM, stronger effect = higher value
Outline: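 Mutant yeast (mec2-1) grown with compound; growth inhibition relative to vehicle control reported.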

[3] = NCI Yeast Anticancer Drug Screen. Data for the sgs1 mgt1 strain (AID 161);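 note: 0% = growth of cultures given vehicle only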; settings: S. cerevisiae sgs1 mgt1 strain, at 50.0 µM, stronger effect = higher value
Outline: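 Growth of a repair-deficient yeast mutant was monitored after compound treatment and expressed as inhibition relative to vehicle-treated cultures.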

[4] = NCI Yeast Anticancer Drug Screen. Data for the cln2 rad14 strain (AID 165);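 note: 0% = growth equal to vehicle treated cultures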; settings: S. cerevisiae cln2 rad14 strain, at 50.0 µM, stronger effect = higher value
Outline: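 Readout is yeast growth inhibition versus vehicle-treated controls, using a strain with cln2 and rad14 alterations exposed to compound.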

[5] = NCI Yeast Anticancer Drug Screen. Data for the bub3 strain (AID 167); settings: S. cerevisiae bub3 mutant strain, at 50.0 µM, stronger effect = higher value
Outline: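 Inhibition values come from growth of compound-treated mutant yeast normalised to vehicle-treated controls.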

[6] = NCI Yeast Anticancer Drug Screen. Data for the mlh1 rad18 strain (AID 175); settings: S. cerevisiae mlh1 rad18 strain growth inhibition; at 50.0 µM; stronger effect = higher value
Outline: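 Genetically defined yeast (DNA repair-deficient) exposed to compounds; growth inhibition determined relative to vehicle.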

Row | Structure (SMILES) | growth inhibition [1] | growth inhibition [2] | growth inhibition [3] | growth inhibition [4] | growth inhibition [5] | growth inhibition [6]
1 | Cc1ccccc1C(=O)c1ccccc1Cc1cccc2ccccc12 | -2.4% | -10.3% | -10.2% | 1.1% | 8.95% | -22.9%
2 | COc1ccc(/C=N\O[Si](C)(C)C(C)(C)C)cc1O[Si](C)(C)C(C)(C)C | 31.9% | 17.2% | 21.9% | 5.05% | -3.25% | 15.8%
3 | Nc1c(Cl)cccc1C(=O)c1ccccc1C(=O)O | -9.8% | 4.8% | 5.4% | -14.8% | 1% | -3.15%
4 | O=C(NC1(C(=O)O)CC1c1ccccc1)c1ccccc1 (stereo unspecified) | -1.2% | 21% | 0.05% | -10.2% | 9.05% | 42.8%
5 | CN(C)c1ccc([N+](=O)[O-])cc1 | -76.2% | -24% | -61.6% | -43.1% | -9.2% | -57.4%
6 | CC1(C)C2CC(NC(=O)c3ccc([N+](=O)[O-])cc3)C1C2 (stereo unspecified) | 18.6% | 4.6% | -1.5% | -4.9% | 3.25% | 11.9%
7 | CN(N=O)C(=O)NCCc1ccccc1 | 13.6% | -11.9% | 11.6% | -36.6% | -5.2% | 16.2%
8 | CCn1c(C)cc(=NC(=O)c2ccccc2O)n1-c1ccccc1 | 4.45% | 9.8% | 25.6% | 11.5% | 21% | 16.7%
9 | C[Si](C)(Cl)c1ccccc1 | -47.6% | -27.4% | -11.7% | 17.4% | -23.6% | -18.4%
10 | N=c1oc2cc(O)ccc2cc1C(=O)NCc1ccccc1 | 17.8% | 27.4% | -2.9% | 20.4% | -8.25% | -7.15%
11 | CCOC(=O)NC(=O)c1cn(CCN2CCN(C(=O)NCCCCCCNC(=O)N3CCN(CCn4cc(C(=O)NC(=O)OCC)c(=O)n(CCN(CC)CC)c4=O)CC3)CC2)c(=O)n(CCC(CC)CC)c1=O | -10.1% | 8.7% | -6.65% | -20.9% | 2.5% | -31.5%
12 | CC/C(C)=N/NC(=O)c1ccc([N+](=O)[O-])cc1 | 22.7% | 12% | 20.8% | 8.6% | 0.95% | 16.6%
13 | N#C/C(=C1\SC(N=Nc2ccc(Cl)cc2)C(=O)N1c1ccccc1)c1nc2ccccc2[nH]1 (stereo unspecified) | 6.6% | 6.05% | 6.75% | -40.9% | 3.05% | -5.05%
14 | CC(=O)Nc1cnc2c(nc3cc(C)ccn32)c1C | -5% | -9.1% | -19.9% | -9.55% | -0.7% | -10.2%
15 | C=C(C(=O)NC1CCCCC1)c1ccccc1 | -9.2% | -22.4% | -8.2% | -12.4% | 8.25% | 0%
16 | CCOC1CCC(C(=O)CC)C(C#N)(C#N)C1(C#N)C#N (stereo unspecified) | 22.6% | 13.7% | 4.75% | 12.8% | 11.8% | 7.8%
17 | C=CCOc1cc2c(cc1Cc1cc(OC)c(OC)c(OC)c1)OCO2 | 22.9% | -20.8% | 49.6% | 9.85% | 37.6% | 55.2%
18 | CCN(CC)C(=O)Sc1ccc(SC(=O)N(CC)CC)cc1 | -5% | 12.6% | -2.05% | -5.65% | -3.3% | -6.4%
19 | CCOC(=O)CCc1c(C)c2c(O)cc(O)cc2oc1=O | 3.25% | -3.5% | -19.5% | 8.3% | -42.9% | 20.7%
20 | CNC1NC(=O)c2ccccc2N1Cc1ccc(F)cc1 (stereo unspecified) | 5.7% | 4.5% | -23.1% | -19.6% | -12.1% | -4.25%
21 | COc1ccc(CN2CCCN(Cc3ccc(OC)cc3OC)C2c2cccc(OC)c2O)c(OC)c1 | 20.6% | 16.6% | 12.6% | 16% | -6.5% | 6.5%

Row | Structure (SMILES) | growth inhibition [1] | growth inhibition [2] | growth inhibition [3] | growth inhibition [4] | growth inhibition [5] | growth inhibition [6]
22 | C=CCN(CC=C)c1nc(N)c2ccc(Cl)cc2n1 | -8% | -8% | -6.65% | -52.4% | -10.8% | -6.45%
23 | O=C(Nc1ccc(Cl)cc1)c1cccnc1 | 10.1% | -10.7% | 32.8% | -8.5% | 34.4% | 15.6%
24 | O=[N+]([O-])c1cccc(-c2csc(N=Nc3c(O)[nH]c4ccccc34)n2)c1 | -29.6% | -8.9% | -0.3% | -12.9% | 14.2% | 13.3%
25 | C/C(=N/NC(N)=S)c1ccc2ccccc2c1 | 17.4% | 17.1% | 43.8% | 17.2% | 28.9% | 29.4%
26 | Ic1ccc(N=Nc2ccccc2)cc1 | -8% | -11.9% | -5.35% | -70.3% | 25.3% | -12.5%
27 | CCCCCC(CCCCC)=C(C#N)C(=O)OCC | -6.15% | 21.1% | 7.55% | -19.4% | 19.9% | 25.8%
28 | C=CCN=C1NC(=O)C(CC(=O)Nc2cccc(Cl)c2)S1 (stereo unspecified) | -41% | -25% | -34.2% | 6.85% | -36.5% | -22.4%
29 | COc1ccc(/C=C2\CCCC3=C2NC(=S)NC3c2ccc(OC)cc2)cc1 (stereo unspecified) | 24.8% | 21.4% | -6.35% | 5.9% | -1.95% | -37.4%
30 | O=C(Nc1cccc(C(F)(F)F)c1)c1ccco1 | 34.5% | 9.75% | 28.7% | 3.55% | 11.1% | 17%
31 | OCCc1c[nH]c2ccccc12 | -18.7% | -16.2% | 10.5% | -17.3% | -1.85% | 11.8%
32 | S=C(NCc1ccc(Cl)c(Cl)c1)Nc1ccccc1 | 98% (active) | 99.2% (active) | 99% (active) | 98.2% (active) | 97.3% (active) | 98% (active)
33 | CCOC(=O)c1c(C(=O)OC)nc2n1-c1ccccc1OC2 | -16.2% | -36.1% | -14.4% | -17.8% | -17.4% | -0.7%
34 | CCCCC(C(=O)OCC)[N+](=O)[O-] (stereo unspecified) | -24.2% | -25.2% | 2.5% | 5.5% | 2.35% | 16.4%
35 | Nc1ccc(-c2ccccc2)cc1[N+](=O)[O-] | 33.2% | -8.85% | 16.1% | -23.2% | 21.1% | 8.8%
36 | O=C(CC/C=C(/CS(=O)(=O)c1ccccc1)S(=O)(=O)c1ccccc1)c1ccccc1 | 20.3% | -15.1% | -5.75% | -24.1% | -6.15% | 13.4%
37 | CCCCCCNC(=O)/C(=C\c1ccc(Cl)cc1Cl)NC(=O)c1ccccc1 | -3.7% | -17.8% | -9.75% | 33.1% | -16.5% | -9.6%
38 | O=[N+]([O-])c1ccc(Oc2ccc(S(=O)(=O)O)cc2)cc1 | 13.8% | 6.5% | -4.35% | 7.4% | 6.6% | 2.5%
39 | COc1ccc(/C=C2/SC(=S)NC2=O)cc1S(=O)(=O)O | 2.25% | -6.15% | 8.65% | -10.8% | 9.95% | -1.15%
40 | Cc1nc2ccccc2c(=O)o1 | -12.2% | 7.05% | 9.85% | 15.1% | -5.65% | -21%
41 | CC1=NN(C(=O)CC(=O)Nc2ccc(C(=O)O)cc2)C(=O)C1N=Nc1ccccc1C(=O)O (stereo unspecified) | 18.1% | 18% | 6.25% | -6.5% | -1.9% | 25.7%
